# Reference: PubChem BioAssay AID488977 (Johns Hopkins Ion Channel Center, 2010)
# Out of some 310,000 compounds screened, about 1,500 (0.48%) were called active.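 How the source made its calls: active means initial fluorescence not abnormally high and integrated response B-score, plate-corrected, over 3 SD above library mean; inactive means the rest.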 This excerpt belongs to a sample that is enriched for actives.
# Molecular target: High affinity choline transporter 1 (Homo sapiens) (UniProt Q9GZV3)
# Assay: CHT positive allosteric modulators, primary screen, cell-based, membrane potential dye, choline EC20 (AID 488977)
# Conditions: CHT-expressing cells, at 10 µM, LV-AA mutant CHT in HEK293 cells; hits give high values
# Sequence of High affinity choline transporter 1 (Homo sapiens) (Q9GZV3 whole entry, looked up): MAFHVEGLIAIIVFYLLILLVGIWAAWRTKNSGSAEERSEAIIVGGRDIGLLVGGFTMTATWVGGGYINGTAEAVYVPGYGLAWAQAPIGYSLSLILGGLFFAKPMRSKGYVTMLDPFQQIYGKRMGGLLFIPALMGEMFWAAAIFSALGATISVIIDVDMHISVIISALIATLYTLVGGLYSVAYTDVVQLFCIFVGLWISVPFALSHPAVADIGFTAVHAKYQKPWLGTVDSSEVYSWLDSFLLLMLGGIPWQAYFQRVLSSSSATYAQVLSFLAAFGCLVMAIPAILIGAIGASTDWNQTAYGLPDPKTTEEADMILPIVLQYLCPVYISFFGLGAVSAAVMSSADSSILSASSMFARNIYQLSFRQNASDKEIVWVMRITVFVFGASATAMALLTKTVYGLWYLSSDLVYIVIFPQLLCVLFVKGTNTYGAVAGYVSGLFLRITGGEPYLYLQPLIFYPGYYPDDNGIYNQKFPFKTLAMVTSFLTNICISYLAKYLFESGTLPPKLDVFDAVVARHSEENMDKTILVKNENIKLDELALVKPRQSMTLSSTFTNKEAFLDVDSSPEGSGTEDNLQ
row,SMILES,B-score
1,Cc1cccc(C(=O)Nc2ccccc2N2CCN(c3ccc(F)cc3)CC2)c1,inactive
2,O=C1c2ccccc2C(=O)c2c1cccc2N1CCN(CCO)CC1,8.6 (active)
3,COC(=O)c1ccc(SCc2ccccc2)nc1,inactive
4,O=C(NCCC1CCCCN1S(=O)(=O)c1ccc(Cl)cc1)C(=O)NCc1ccco1 (centres undefined),inactive
5,COc1cnn(-c2ccc([N+](=O)[O-])cc2)c(=O)c1Cl,inactive
6,Cc1cccc(N2CCN(c3ccc(C(N)=O)cc3[N+](=O)[O-])CC2)c1C,inactive
7,Cc1cc(=O)oc2ccc(OCC(=O)O)cc12,inactive
8,O=C(Nc1ccccc1N1CCN(c2ccccc2)CC1)c1cccc(F)c1,7.46 (active)
9,CCOc1ccc(C2c3[nH]c4ccccc4c3CCN2Cc2cccn2-c2ncccn2)cc1 (centres undefined),6.79 (active)
10,COc1ccc(-c2ccc3nnc(SCC(=O)Nc4ccc(NC(C)=O)cc4)n3n2)cc1,inactive
11,COc1ccccc1C(=O)Nc1ccccc1C(=O)Nc1ccccc1,inactive
12,CCN1C(=O)[C@H]2[C@@H](c3ccc(-c4ccc(OC)cc4)cc3)N[C@@](Cc3ccccc3)(C(=O)OC)[C@H]2C1=O,inactive
13,C1=C(CCNc2ncnc3c2cnn3-c2ccccc2)CCCC1,inactive
14,Cn1c(=NC(=O)c2ccco2)sc2cccc(F)c21,inactive
15,Cn1c(=NC(=O)CSCC(=O)N2CCCCC2)sc2ccccc21,inactive
16,O=C(NCc1ccccn1)c1cnc2sccn2c1=O,inactive
17,COC(=O)c1c(C)[nH]c(C)c1-c1ccc([N+](=O)[O-])cc1,inactive
18,CN(/N=C/c1ccccc1)C(=S)c1ccccc1,inactive
19,COc1cccc(CNC(=O)C(=O)NCCC2CCCCN2S(=O)(=O)c2ccc(C)cc2)c1 (centres undefined),inactive
20,CCCCOC(=O)Cn1c(=N)n(CCN(CC)CC)c2ccccc21,inactive
21,O=C(CCC(=O)c1cccs1)Nc1nc2ccccc2s1,inactive
22,Cc1cc2c(cc1C)[n+](C)cn2CC(O)COCC1CC=CCC1 (centres undefined),12.6 (active)
23,CCOC(=O)c1cc2ccccc2n1CC(=O)c1ccccc1,inactive
24,CCN1CCN(c2ccc([N+](=O)[O-])cc2C(=O)c2ccc(Cl)cc2)CC1,8.73 (active)
25,CCOC(=O)C1CCN(C(=O)COC(=O)C2CCN(S(=O)(=O)c3ccc4c(c3)OCCO4)CC2)CC1,inactive
26,O=C1CCCCC1Sc1ccc(Cl)cc1[N+](=O)[O-] (centres undefined),inactive
27,CN1CCN(C2Cc3ccc(Cl)cc3Sc3ccc(F)cc32)CC1 (centres undefined),inactive
28,CCC1Nc2ncnc(N3CCN(c4ccccc4)CC3)c2N(Cc2ccc(Cl)cc2)C1=O (centres undefined),inactive
29,CCN1CCN(c2c(Cl)cccc2NC(=O)c2ccc(Br)o2)CC1,8.41 (active)
